# Source: PubChem BioAssay (National Center for Advancing Translational Sciences (NCATS))
# DT40 TDP1 CPT = DT40-hTDP1 cell growth loss with CPT. chicken DT40 Tdp1-/-;hTDP1 cells + 20 nM CPT, ATP luminescence, 48 h. hit rate 12% among 420,000. Potency, µM (highest dose often 46.2 µM), for the others: top-dose activity change, negative = growth inhibition, hits mostly inhibitors; note: potency is the fitted concentration of half-maximal effect; nearly all actives have a fitted effect of over 55% in size
#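 Chicken DT40 Tdp1-/- cells complemented with human TDP1, 400 cells/well, exposed to compounds plus 20 nM camptothecin for at least 48 h at 37 C; viability read as ATP content by CellTiter-Glo luminescence.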
# DT40 TDP1 no CPT = qHTS for Inhibitors of human tyrosyl-DNA phosphodiesterase 1 (TDP1): qHTS in cells in absence of CPT. DT40 Tdp1-/- hTDP1 cells, no CPT, ATP luminescence, 48 h. Potency, µM (highest dose often 46.2 µM), for the others: top-dose activity change, negative = growth inhibition, actives largely listed as inhibitors. hit rate 15% among 420,000; note: potency is the fitted concentration of half-maximal effect; nearly all actives have a fitted effect of over 55% in size
#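 Compound effects on proliferation are scored in DT40 Tdp1-/-;hTDP1 cells in the absence of CPT. ATP levels (CellTiter-Glo luminescence) are recorded after a ≥48 hr, 37 °C incubation.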
# HT1080-NT tox = kills 2HG-producing HT-1080-NT fibrosarcoma cells; Potency, µM (top dose mostly 46.1 µM), without a hit: at the top dose activity, negative = less viability, hits mostly cytotoxic; AID 686970; HT-1080-NT fibrosarcoma viability, CellTiter-Glo ATP luminescence, 48 h; hit rate 1.6% among 360,000;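 note: NT is the 2HG producing partner of a matched IDH1 knockdown line; potency is the fitted concentration of half-maximal effect; 0% = DMSO-treated cells and -100% = media-only wells without cells; nearly all actives have a fitted effect of over 55% in size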
#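 A 48-hour cytotoxicity screen used HT-1080-NT cells plated 2 hours before compound delivery. ATP-based CellTiter-Glo luminescence measured viability, normalized to DMSO and no-cell controls.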
# IL1B secr inh = inflammasome signaling inhibition, IL-1 beta readout. THP-1 LPS/ATP IL-1B secretion, AlphaLISA, 16 h; active compounds read low. activity change, % at 57.5 µM. AID 743279. hit rate 4.7% among 360,000; in the data active = activity change below about -50%; inconclusive = mostly about -30% to -49%
#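 THP-1 cells pretreated 1 hr with compounds (up to 57.5 uM final), then stimulated with LPS (250 ng/mL final) plus ATP (1.25 mM final); secreted IL-1B measured by AlphaLISA after 16 hr, decreased signal indicating inhibition.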
# HT1080 IDH1KD tx = HT-1080 IDH1 knockdown cell toxicity (counter line); HT-1080 IDH1 knockdown viability, ATP luminescence, 48 h; Potency, µM (highest dose often 46.1 µM), inactives show at the highest dose activity, negative = toxicity, most hits filed as cytotoxic; hit rate 2% among 360,000; AID 686971;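 note: potency is the fitted concentration of half-maximal effect; 0% = DMSO wells and -100% = cell-free medium wells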
#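 After a 2 h attachment period, IDH1KD HT-1080 cells took pin-transferred compound for 48 h at 37 °C; ATP-based luminescence after 10 min room-temperature reagent incubation reported viability.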
# * = called active by the depositor; i = inactive; ? = inconclusive; / = no result given; [ ] = remark or other dose. Hits are enriched below; roughly 19% of the tested compounds scored in any of these assays. Unless noted, calls come from the whole dose curve; as a rule, active = well fitted curve in the direction sought with a large enough effect; inconclusive = small, poorly fitted or top-dose-only effect, or another doubt; inactive = no such curve, though single readings can be large; an effect the other way counts as inactive or inconclusive. Unless noted, % is set by controls: 0 for no effect and ±100 for the full control effect.
SMILES,DT40 TDP1 CPT,DT40 TDP1 no CPT,HT1080-NT tox,IL1B secr inh,HT1080 IDH1KD tx
O=C1C(c2ccc(F)cc2)N(Cc2ccccc2Cl)C(=O)CN1C1CCCCC1 (centres undefined),23.1µM*,20.6µM*,/,/,/
CCn1c(CC2C(=O)N(C)c3ccccc32)nc2ccccc2c1=O (centres undefined),2.9%,-13.0%,/,/,/
FC(F)(F)c1cccc(CNC(=S)Nc2ccccc2)c1,?,16.4µM*,-21.8%,-79.0*,-2.4%
C[C@@]12CCC=C[C@H]1[C@H](c1ccc(C(F)(F)F)cc1)N(Cc1ccccc1)C2=O,?,16.4µM*,-4.1%,41.0,-2.0%
Cc1ccc(-c2nc(-c3ccncc3)no2)cc1Cl,6.7%,-3.6%,7.4%,8.9,17.6%
Cc1cccc(N2CCN(C(=O)c3ccccc3NC(=O)C3CC=CCC3C(=O)O)CC2)c1 (centres undefined),?,5.8µM*,12.8%,27.7,5.7%[9.24 µM]
CCc1ccc2[nH]c3nc(SCCN4CCOCC4)nnc3c2c1,?,23.1µM*,10.5%,10.9,-6.6%
NC(=O)NC(=O)COC(=O)/C=C/c1cccc(Br)c1,-0.1%,-6.8%,3.7%,21.6,2.6%
O=C1NC(=O)c2cc(Oc3ccc([N+](=O)[O-])cc3)ccc21,-4.3%,-3.0%,-5.1%,16.1,1.0%
COc1cc(C(=O)Nc2ccc3oc(-c4ccc(C)c(Br)c4)nc3c2)cc(OC)c1OC,20.6µM*,8.2µM*,/,/,/
Cc1cccc(C(=O)N2CCc3cc(CNC(=O)CCc4ccccc4)ccc32)c1,14.6µM*,13µM*,/,/,/
O=C1NC(=O)c2c(Br)c(Br)c(Br)c(Br)c21,-23.5%,-16.9%,18.1%,-16.2,13.8%
CCc1cccc2cc3c(N)c(C(=O)Nc4ccc(S(=O)(=O)N5CCCC5)cc4)sc3nc12,?,8.2µM*,-16.6%,-14.8,-26.6%
O=C(Cn1c(=O)[nH]c2ccccc2c1=O)N1CCN(Cc2ccc3c(c2)OCO3)CC1,?,?,0.1%,6.9,-2.2%
O=C(CCNS(=O)(=O)c1ccccc1F)NC1CCCCCC1,-4.2%,19.1%,4.8%[9.24 µM],14.7,0.4%
O=C(NC1CCCCC1)C1CCN(C(=O)c2ccc(Cl)cc2)CC1,-29.0%,-15.0%,-7.6%,1.8,10.7%
Cc1cccc(N(CC(=O)N/N=C/c2cc([N+](=O)[O-])ccc2Cl)S(C)(=O)=O)c1C,?,20.6µM*,2.4%,-13.4,5.3%
COc1cccc(OC)c1NC(=O)Cc1nn(C)c(=O)c2ccccc12,?,?,0.5%,26.5,0.0%
C[C@H](CO)N1C[C@H](C)[C@@H](CN(C)S(=O)(=O)c2ccccc2F)Oc2ncc(C#Cc3cccnc3)cc2C1=O,?,14.6µM*,-9.0%,-6.4,-5.3%
CC(=O)c1c(C)oc2ccc(NS(=O)(=O)c3ccc(C(C)C)cc3)cc12,5.8µM*,5.8µM*,/,/,/
O=C(Nc1ccnn1C1CCN(C(=O)Cc2ccccc2F)CC1)C1CC1,-21.6%,1.2%,3.8%,i,26.4%
CCN(CC)CCNC(=O)c1cc2c(=O)n(CC)c3ccccc3c2s1,?,18.4µM*,-20.3%,-55.7*,-15.2%
CC(C)Sc1nc2ccccc2[nH]1,-21.4%,0.7%,4.4%,18.6,6.5%
O=C(Nc1cccc(NC(=O)c2cccs2)c1)c1ccc2c(c1)OCO2,?,11.6µM*,1.9%,-77.4*,-22.5%
CC(Nc1nc(-c2cccnc2)nc2ccccc12)c1ccc(F)cc1 (centres undefined),25.9µM*,18.4µM*,-26.9%,-67.8*,?
SMILES,DT40 TDP1 CPT,DT40 TDP1 no CPT,HT1080-NT tox,IL1B secr inh,HT1080 IDH1KD tx
Cc1cccc(CCNC(=O)C2CCC(CNS(=O)(=O)c3ccccc3)CC2)c1 (centres undefined),-26.0%,?,/,/,/
CCNc1nc(NCC)n2c(SC(C(=O)Nc3cc(C)ccc3C)c3ccccc3)nnc2n1 (centres undefined),?,11.6µM*,-23.3%,?,?
Cc1ccc(CN(C)CC(=O)Nc2ccc3c(c2)CCC3)cc1,-5.5%,?,-2.1%,-66.4*,-12.8%
COc1ccccc1-c1nc(NCc2cnc(C)cn2)c2ccccc2n1,16.4µM*,?,/,/,/
Nc1cc(Cl)ccc1C(=O)OCC(=O)NCc1cccs1,?,?,-2.7%,-84.6*,0.0%
COCCn1c(=O)c(-c2ccc(Cl)cc2)nc2cnc(Oc3cccc(Cl)c3)nc21,-2.1%,-8.3%,/,/,/
COc1ccc(CN2CCNC(=O)C2CC(=O)N(C)C2CCOCC2)cc1OC (centres undefined),-1.6%,-5.8%,-4.0%,2.7,-3.9%
Fc1ccccc1NC(=S)NN(Cc1ccccc1)c1ccccc1,?,?,11.2µM*,2.6,?
CCOC(=O)CCC(=O)O[C@H]1C(O[C@@H]2C(C)[C@H](O[C@H]3C[C@@](C)(OC)C(O)C(C)O3)C(C)C(=O)OC(CC)[C@@](C)(O)C(O)[C@H](C)C(=O)C(C)C[C@]2(C)O)OC(C)CC1N(C)C (some centres undefined),3.2%,-3.0%,/,/,/
CC(C)CN(CC(C)C)c1nnc(N)s1,2.2%,-21.7%,1.6%,29.0,2.4%
COc1cccc(Nc2sc(C(=O)c3ccc(F)cc3)c(N)c2C(=O)NCc2ccc(C)cc2)c1,4.11µM*,5.17µM*,/,/,/
CC(C)c1ccc(Nc2nc(Cl)nc(NCCO)n2)cc1,7.4%,-2.3%,-13.9%,4.6,-15.9%
Cc1ccccc1NC(=S)N(CCN1CCCCCC1)Cc1cccs1,?,?,-3.8%,-8.5,-6.7%
Cc1cn2c(=O)cc(COC(=O)c3ccc(NC(=O)C(C)Oc4ccccc4)cc3)nc2s1 (centres undefined),-7.5%,-0.5%,/,/,/
N#Cc1c(NC(=O)/C=C/c2ccco2)sc2c1CCCC2,0.231µM*,0.411µM*,0.581µM*,1.8,?
Cc1cccc(-c2cccc(NC(=O)C3CCCN(Cc4cccnc4)C3)c2)c1 (centres undefined),?,?,?,0.0,?
Cc1ccccc1NC(=O)Cc1nc(COC(=O)c2ccc(S(C)(=O)=O)c([N+](=O)[O-])c2)cs1,2.91µM*,3.66µM*,?,-101.5*,16.4µM*
COc1cccc(C(=O)/C=C2\Sc3ccccc3N2C)c1,?,?,-7.6%,-76.7*,-14.0%
